This is an account of results in ChEMBL document CHEMBL3988442, “University of Dundee, Small-Polar-MMV Screening Library” (2021).

Parameters in all cases: scale not given: direction of the effect not stated beside the values
The target of experiment [1] is Protein translocase subunit SecA (Escherichia coli (strain K12)) (UniProt P10408). Briefly: Assay to Identify E. coli SecA ATPase Inhibitors. The following applies: 30 µM. In kind it is functional.
For experiment [2], the target named is T1, Ubiquitin-activating enzyme e1, putative (Leishmania donovani (strain BPK282A1)) (UniProt E9BSI1).
T1 sequence (whole entry): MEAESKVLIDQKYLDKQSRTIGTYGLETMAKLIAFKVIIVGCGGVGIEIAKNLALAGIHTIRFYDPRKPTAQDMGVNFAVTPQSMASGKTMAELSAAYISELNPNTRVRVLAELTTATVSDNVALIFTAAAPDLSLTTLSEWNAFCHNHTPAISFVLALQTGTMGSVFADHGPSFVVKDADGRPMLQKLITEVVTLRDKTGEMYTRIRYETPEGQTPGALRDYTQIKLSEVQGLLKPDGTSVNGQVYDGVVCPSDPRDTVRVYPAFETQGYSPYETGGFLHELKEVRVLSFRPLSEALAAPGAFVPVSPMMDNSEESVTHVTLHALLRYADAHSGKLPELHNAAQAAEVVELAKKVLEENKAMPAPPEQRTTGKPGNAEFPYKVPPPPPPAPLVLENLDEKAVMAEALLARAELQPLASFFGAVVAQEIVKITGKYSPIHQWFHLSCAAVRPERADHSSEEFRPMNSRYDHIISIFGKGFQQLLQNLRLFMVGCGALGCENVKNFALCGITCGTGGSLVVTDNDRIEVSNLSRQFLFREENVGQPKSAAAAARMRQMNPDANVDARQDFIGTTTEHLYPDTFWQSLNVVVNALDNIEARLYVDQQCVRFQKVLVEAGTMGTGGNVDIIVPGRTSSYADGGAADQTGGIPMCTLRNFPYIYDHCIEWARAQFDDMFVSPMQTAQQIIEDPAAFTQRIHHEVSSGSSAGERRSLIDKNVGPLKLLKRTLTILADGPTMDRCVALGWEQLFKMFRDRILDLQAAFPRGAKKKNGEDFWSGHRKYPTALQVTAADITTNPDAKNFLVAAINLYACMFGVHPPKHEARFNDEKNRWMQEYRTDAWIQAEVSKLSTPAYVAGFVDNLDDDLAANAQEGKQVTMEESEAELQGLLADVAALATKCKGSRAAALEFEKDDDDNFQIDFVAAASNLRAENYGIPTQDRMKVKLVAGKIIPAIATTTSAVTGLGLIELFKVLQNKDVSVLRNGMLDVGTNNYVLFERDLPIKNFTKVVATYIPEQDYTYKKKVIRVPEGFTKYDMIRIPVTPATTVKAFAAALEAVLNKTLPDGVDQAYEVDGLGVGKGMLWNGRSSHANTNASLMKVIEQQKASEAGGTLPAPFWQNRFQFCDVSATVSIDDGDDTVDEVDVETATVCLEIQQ
Briefly: Leishmania donovani Ubiquitin Activating Enzyme (LdE1). The following applies: 30 µM. In kind it is functional.

Experiment [3] deals with AMP-activated protein kinase, AMPK (Homo sapiens) (UniProt P54646+O43741+P54619+Q9UGJ0+Q9Y478+Q13131+Q9UGI9). Briefly: AMP-dependent Kinase enzyme assay. An in vitro enzyme assay that detects ADP turnover that is directly proportional to AMPK activity. This uses naive AMPK that is activated during the assay with MK-8722. It is filed as functional. The note with it: 30 µM.

Experiment [4] addresses Sialic acid-binding Ig-like lectin 9 (Homo sapiens) (UniProt Q9Y336). The experiment can be described thus: Hs-Siglec9 ALPHAscreen SOP 20170721. The note with it: 10 µM. Background: Alpha assays give light when donor and acceptor beads are brought close together.
The next experiment concerns Trypanosoma cruzi. The experiment can be described thus: Trypanosoma cruzi phosphomannomutase and mannose-1-phosphate guanylyltransferase assay. The following applies: 10 µM. In kind it is functional.
Experiment [5] addresses T2, Arginase-2, mitochondrial (Homo sapiens) (UniProt P78540).
T2 sequence (whole entry): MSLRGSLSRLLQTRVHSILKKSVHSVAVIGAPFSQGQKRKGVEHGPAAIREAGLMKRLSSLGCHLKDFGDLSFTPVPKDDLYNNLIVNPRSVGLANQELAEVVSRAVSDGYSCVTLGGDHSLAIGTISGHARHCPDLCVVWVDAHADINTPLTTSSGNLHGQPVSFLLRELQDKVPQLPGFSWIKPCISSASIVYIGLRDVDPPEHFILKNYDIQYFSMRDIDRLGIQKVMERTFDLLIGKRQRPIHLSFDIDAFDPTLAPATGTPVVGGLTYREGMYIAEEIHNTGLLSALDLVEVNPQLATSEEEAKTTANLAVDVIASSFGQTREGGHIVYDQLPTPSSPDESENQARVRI
The experiment can be described thus: in vitro enzyme assay to detect the production of urea directly proportional to the activity of Arginase II. Also: in the data most compounds retested in dose-response had high values. In kind it is functional. The note with it: 33.3 µM.

For experiment [6], the target named is T3, Proteasome subunit beta (Trypanosoma cruzi) (UniProt O96673).
T3 sequence (whole entry): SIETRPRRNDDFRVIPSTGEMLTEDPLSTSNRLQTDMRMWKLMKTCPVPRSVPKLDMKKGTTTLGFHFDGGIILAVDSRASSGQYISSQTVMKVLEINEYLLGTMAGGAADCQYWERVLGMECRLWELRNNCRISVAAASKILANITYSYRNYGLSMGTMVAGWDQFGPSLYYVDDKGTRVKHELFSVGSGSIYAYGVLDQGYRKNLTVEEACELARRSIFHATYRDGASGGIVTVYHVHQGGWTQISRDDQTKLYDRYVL
The experiment can be described thus: Trypanosoma cruzi proteasome chymotrypsin-like activity (TcProtChymo) assay. Also: in the data most compounds retested in dose-response had high values. In kind it is functional. The following applies: 9.37 µM.

The species entered for a further experiment is Homo sapiens. The experiment can be described thus: To identify inhibition of the IFN signalling (Jak-Stat) pathway via expression of an eGFP reporter gene under the control of an IFN-stimulated response element (ISRE) containing MxA promoter. In kind it is functional. The note with it: 30 µM.
The target of experiment [7] is T4, Tyrosyl-tRNA synthetase, putative (Trypanosoma cruzi (strain CL Brener)) (UniProt Q4DSP6).
T4 sequence (whole entry): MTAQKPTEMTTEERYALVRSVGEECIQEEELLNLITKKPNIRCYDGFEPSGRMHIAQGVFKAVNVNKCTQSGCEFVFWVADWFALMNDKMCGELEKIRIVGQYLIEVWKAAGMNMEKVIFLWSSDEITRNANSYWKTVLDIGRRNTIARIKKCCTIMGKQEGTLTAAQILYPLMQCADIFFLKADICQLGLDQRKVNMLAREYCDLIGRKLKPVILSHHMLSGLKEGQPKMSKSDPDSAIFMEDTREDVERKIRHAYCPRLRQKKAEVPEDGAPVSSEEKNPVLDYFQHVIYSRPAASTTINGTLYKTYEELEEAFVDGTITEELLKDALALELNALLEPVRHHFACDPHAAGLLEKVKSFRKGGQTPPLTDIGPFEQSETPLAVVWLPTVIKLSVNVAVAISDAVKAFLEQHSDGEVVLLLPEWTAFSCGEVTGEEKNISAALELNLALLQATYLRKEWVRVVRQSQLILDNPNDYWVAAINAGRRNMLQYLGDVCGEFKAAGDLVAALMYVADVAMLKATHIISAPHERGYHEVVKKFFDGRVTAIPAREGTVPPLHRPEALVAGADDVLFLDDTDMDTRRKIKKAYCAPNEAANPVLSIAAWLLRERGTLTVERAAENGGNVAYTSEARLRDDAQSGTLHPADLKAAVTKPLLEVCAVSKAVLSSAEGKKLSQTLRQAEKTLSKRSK
The experiment can be described thus: Trypanosoma cruzi tyrosyl tRNA synthetase (TcYRS) _High Tyrosine SOP. Also: in the data most compounds retested in dose-response had high values. It is filed as functional. The following applies: 30 µM.

Experiment [8] deals with T4, Tyrosyl-tRNA synthetase, putative (Trypanosoma cruzi (strain CL Brener)). The experiment can be described thus: Trypanosoma cruzi tyrosyl tRNA synthetase (TcYRS) SOP. In kind it is functional. The following applies: 30 µM.
The target in experiment [9] is Chromo domain-containing protein 1 (Saccharomyces cerevisiae (strain ATCC 204508 / S288c) (Baker's yeast)) (UniProt P32657). Briefly: ScCHD-1 Enzyme Inhibition Assay. Also: in the data most compounds retested in dose-response had high values. In kind it is functional. The following applies: 30 µM.
Chromo domain-containing protein 1 (Saccharomyces cerevisiae (strain ATCC 204508 / S288c) (Baker's yeast)), sequence (P32657 whole entry, the tested form may be a part): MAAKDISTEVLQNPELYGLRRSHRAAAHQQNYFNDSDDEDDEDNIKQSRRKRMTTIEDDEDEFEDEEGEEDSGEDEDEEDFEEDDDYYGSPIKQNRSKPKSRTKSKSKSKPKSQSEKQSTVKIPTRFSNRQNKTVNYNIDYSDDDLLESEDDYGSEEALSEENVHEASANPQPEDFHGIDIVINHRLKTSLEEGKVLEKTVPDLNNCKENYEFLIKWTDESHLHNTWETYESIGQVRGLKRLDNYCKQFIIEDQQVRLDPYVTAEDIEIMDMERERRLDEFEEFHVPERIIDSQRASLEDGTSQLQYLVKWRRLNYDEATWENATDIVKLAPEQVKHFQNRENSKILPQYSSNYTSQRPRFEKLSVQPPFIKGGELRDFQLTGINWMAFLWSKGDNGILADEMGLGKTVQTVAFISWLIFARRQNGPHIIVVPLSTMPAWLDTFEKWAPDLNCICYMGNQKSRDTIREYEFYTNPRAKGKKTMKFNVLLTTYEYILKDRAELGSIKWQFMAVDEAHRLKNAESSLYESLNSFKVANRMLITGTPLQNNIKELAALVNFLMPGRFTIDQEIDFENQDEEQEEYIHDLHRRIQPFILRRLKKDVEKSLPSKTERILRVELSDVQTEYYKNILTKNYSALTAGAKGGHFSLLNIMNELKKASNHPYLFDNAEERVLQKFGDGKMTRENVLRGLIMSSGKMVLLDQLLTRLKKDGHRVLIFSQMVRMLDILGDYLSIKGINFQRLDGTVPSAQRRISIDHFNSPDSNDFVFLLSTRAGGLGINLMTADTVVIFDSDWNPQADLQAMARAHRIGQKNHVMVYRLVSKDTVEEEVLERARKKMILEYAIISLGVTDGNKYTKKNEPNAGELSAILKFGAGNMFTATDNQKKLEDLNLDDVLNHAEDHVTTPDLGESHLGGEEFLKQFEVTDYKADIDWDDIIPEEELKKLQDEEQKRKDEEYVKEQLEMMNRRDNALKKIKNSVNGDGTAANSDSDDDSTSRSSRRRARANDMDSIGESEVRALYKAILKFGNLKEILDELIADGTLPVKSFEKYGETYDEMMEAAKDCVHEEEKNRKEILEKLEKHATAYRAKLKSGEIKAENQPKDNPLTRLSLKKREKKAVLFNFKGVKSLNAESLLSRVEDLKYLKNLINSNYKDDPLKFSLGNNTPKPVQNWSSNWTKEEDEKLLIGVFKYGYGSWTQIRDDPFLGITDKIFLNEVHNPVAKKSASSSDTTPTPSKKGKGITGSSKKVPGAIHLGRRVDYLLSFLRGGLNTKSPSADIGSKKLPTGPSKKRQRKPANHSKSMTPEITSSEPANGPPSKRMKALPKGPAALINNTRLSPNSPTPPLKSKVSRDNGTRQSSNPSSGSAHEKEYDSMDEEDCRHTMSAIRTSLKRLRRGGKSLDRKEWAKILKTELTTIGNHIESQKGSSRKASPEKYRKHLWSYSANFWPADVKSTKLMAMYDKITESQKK

Molecules are shown by their SMILES. For some of these results: Results with a measured potency or affinity are listed apart.

Sialic acid-binding Ig-like lectin 9 (Homo sapiens), sequence (Q9Y336 whole entry): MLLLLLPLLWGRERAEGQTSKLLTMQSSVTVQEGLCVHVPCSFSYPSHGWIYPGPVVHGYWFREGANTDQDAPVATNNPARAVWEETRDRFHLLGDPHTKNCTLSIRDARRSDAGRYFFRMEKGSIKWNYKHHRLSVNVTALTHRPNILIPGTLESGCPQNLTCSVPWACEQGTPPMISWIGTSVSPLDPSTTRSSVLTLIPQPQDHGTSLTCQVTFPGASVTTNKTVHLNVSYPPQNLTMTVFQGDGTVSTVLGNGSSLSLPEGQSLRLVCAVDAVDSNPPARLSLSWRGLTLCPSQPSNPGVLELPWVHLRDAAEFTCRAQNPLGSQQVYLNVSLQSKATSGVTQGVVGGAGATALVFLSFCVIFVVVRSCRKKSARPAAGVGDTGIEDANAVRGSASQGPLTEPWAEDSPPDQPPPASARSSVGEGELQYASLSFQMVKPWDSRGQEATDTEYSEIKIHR
Protein translocase subunit SecA (Escherichia coli (strain K12)), sequence (P10408 whole entry): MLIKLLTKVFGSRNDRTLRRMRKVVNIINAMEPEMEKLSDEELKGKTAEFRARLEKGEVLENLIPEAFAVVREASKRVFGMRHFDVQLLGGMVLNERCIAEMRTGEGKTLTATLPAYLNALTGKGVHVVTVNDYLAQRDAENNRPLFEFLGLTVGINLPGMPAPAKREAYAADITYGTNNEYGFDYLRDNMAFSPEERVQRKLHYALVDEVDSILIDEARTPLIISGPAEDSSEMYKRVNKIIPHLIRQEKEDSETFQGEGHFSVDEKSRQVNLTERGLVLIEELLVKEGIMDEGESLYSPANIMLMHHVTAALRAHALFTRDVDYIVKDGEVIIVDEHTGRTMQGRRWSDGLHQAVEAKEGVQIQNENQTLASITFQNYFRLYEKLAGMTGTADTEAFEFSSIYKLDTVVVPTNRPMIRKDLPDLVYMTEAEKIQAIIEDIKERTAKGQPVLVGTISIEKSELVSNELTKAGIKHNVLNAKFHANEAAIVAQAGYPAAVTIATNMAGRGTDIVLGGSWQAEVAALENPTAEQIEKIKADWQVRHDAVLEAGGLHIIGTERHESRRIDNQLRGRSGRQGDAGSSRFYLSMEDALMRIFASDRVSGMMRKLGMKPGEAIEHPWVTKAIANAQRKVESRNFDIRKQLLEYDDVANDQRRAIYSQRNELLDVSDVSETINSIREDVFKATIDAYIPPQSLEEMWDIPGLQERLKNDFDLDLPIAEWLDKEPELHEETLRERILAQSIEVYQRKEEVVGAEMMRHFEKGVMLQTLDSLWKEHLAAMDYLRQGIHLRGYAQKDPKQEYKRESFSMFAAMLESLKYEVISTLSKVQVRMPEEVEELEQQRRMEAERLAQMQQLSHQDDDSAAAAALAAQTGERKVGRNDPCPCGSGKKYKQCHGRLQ

Turning to `COc1ccc(NC(=O)NCC(O)c2ccc(F)cc2F)c(OC)c1` (stereo not drawn), the Percent Effect was 0.46% in experiment [1]; 3.8% in experiment [2]; 1.85% in experiment [3]; -3.56% in [4]; -4.41% in the experiment with Trypanosoma cruzi; 10.5% in experiment [5]. Also, the Percent Effect was 13.2% in experiment [6]; 12.5% in the experiment filed under Homo sapiens; 3.12% in experiment [7]; 10.1% in [8]; -20.4% in [9].
Regarding `CC1CN(C(=O)c2ccn(-c3cccc(Cl)c3)n2)CCO1` (stereo not drawn), the Percent Effect is -7.39% in experiment [1]; 20.8% in experiment [2]; 0.341% in [3]; 6.09% in experiment [4]; 7.87% in the experiment with Trypanosoma cruzi; -2.13% in experiment [5]. For the same compound, the Percent Effect was 17.4% in experiment [6]; 16.3% in the experiment listed under Homo sapiens; 8.74% in experiment [7]; 24.4% in [8]; -10.1% in [9].
As for `CCc1noc(C(C)N2CCN(Cc3noc(C)n3)CC2)n1` (stereo not drawn), the Percent Effect in experiment [1] is 1.26%; in experiment [2], 21.1%; in [3] it was -0.566%; in [4], -7.24%; with Trypanosoma cruzi, 1.32%; in experiment [5], -4.21%. Further, the Percent Effect in experiment [6] was 19.6%; in the experiment filed under Homo sapiens, 15.5%; in [7] it was 6.37%; in experiment [8], 17.1%; in [9] it was -7.65%.
For `CN(C)CCNC(=O)c1ccc(OC2CCN(S(C)(=O)=O)CC2)c(Cl)c1`, the Percent Effect in experiment [1] was -6.99%; in [2], 18.9%; in experiment [3] it was -3.92%; in [4], 19.3%; with Trypanosoma cruzi it was 8.5%; in [5] it was 3.23%. Moreover, the Percent Effect in experiment [6] is 13.8%; in the experiment filed under Homo sapiens, -5.52%; in experiment [7], 7.53%; in [8], 21%; in experiment [9], -4.57%.
Take `Cc1nc(CN2CCc3ncnc(-c4ccc(F)cc4)c3CC2)cs1`: the Percent Effect in experiment [1] was -3.21%; in experiment [2], 10.8%; in experiment [3], 5.22%; in experiment [4], -0.105%; in the experiment with Trypanosoma cruzi it was -1.66%; in experiment [5] it was 9.87%. For the same compound, the Percent Effect was 18.4% in [6]; -9.45% in the experiment listed under Homo sapiens; 5.41% in experiment [7]; 17.9% in [8]; -0.896% in experiment [9].
Take `COc1cnc(C2(O)CCN(C(=O)c3ccncc3)CC2)c(OC)n1`: the Percent Effect in [1] is -4.14%; in experiment [2] it was 4.05%; in [3], 8.66%; in experiment [4], 2.87%; in the experiment with Trypanosoma cruzi it was 2.77%; in [5], -1.16%. Also, the Percent Effect in experiment [6] was 3.74%; in the experiment filed under Homo sapiens, 8.85%; in experiment [7] it was 2.15%; in experiment [8], 9.09%; in [9] it was -11.8%.
Regarding `CC(=O)N1CCn2cc(CNC(=O)c3cccn3C)nc2C1`, the Percent Effect in experiment [1] is -2.25%; in [2], 13.3%; in experiment [3], 8.17%; in experiment [4] it was -3.72%; in the experiment on Trypanosoma cruzi, -5.32%; in experiment [5], 0.233%. The Percent Effect is 2.2% in experiment [6]; 5.97% in the experiment listed under Homo sapiens; 3.19% in experiment [7]; 14.1% in experiment [8]; -2.9% in experiment [9].
`Cn1ccnc1CN1CCCCC1Cn1cccn1` (stereo not drawn): the Percent Effect was -4.99% in [1]; 3.8% in experiment [2]; 0.666% in experiment [3]; 3.72% in experiment [4]; 0.718% in the experiment with Trypanosoma cruzi; 0.215% in [5]. For the same compound, the Percent Effect was -1.03% in experiment [6]; 4.51% in the experiment filed under Homo sapiens; 6.25% in experiment [7]; 10.1% in experiment [8]; -20.8% in experiment [9].
